According to PubChem BioAssay (NCI):
This is part of a sample that, as a whole, favours compounds with a hit. Of some 79,000 tested, about 15% had one in any assay. Values without a mark were called inactive. The source made the active and inactive calls. Cut-off read from the data, not from the text of the source: active = growth inhibition above about 70%; inactive = the rest.

Columns and labels:
[1] = NCI Yeast Anticancer Drug Screen. Data for the rad52 strain (AID 147);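 note: 0% = growth of vehicle-treated control cultures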; details: S. cerevisiae rad52 mutant growth inhibition, hits give high values
Outline: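 Growth of repair-deficient yeast cells was compared between compound-treated and vehicle-treated cultures to give percent inhibition.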

[2] = NCI Yeast Anticancer Drug Screen. Data for the wt1 strain (AID 149);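 note: 0% = growth of vehicle-treated wt1 cultures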; details: S. cerevisiae wt1 strain (SPY 50644) growth inhibition, hits give high values
Outline: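 Compounds are added to wt1 yeast cultures. Growth is then measured. Inhibition is expressed relative to vehicle-treated controls.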

[3] = NCI Yeast Anticancer Drug Screen. Data for the rad50EPP+ strain (AID 151);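 note: 0% = growth of vehicle-treated control cultures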; details: S. cerevisiae rad50 mutant strain, hits give high values
Outline: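 Measured: growth inhibition of rad50EPP+ yeast. Reference: vehicle-treated controls. Screen uses strains with defined genetic alterations in DNA damage repair or cell cycle control.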

[4] = NCI Yeast Anticancer Drug Screen. Data for the mgt1 strain (AID 153); details: S. cerevisiae mgt1 mutant growth inhibition, hits give high values
Outline: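 Compounds were applied to mgt1 mutant yeast, and growth was then compared against vehicle-treated control cultures to give percent inhibition.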

[5] = NCI Yeast Anticancer Drug Screen. Data for the rad50 strain (AID 155);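 note: 0% = growth of vehicle-only cultures of the same strain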; details: S. cerevisiae rad50 strain growth inhibition, hits give high values
Outline: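 Inhibition values express reduced yeast growth in compound-treated cultures relative to vehicle-treated controls.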

[6] = NCI Yeast Anticancer Drug Screen. Data for the mec2-1 strain (AID 157); details: S. cerevisiae mec2-1 strain, hits give high values
Outline: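 Compounds were applied to mec2-1 yeast cells. Their growth was then compared with that of vehicle-treated cultures to give growth inhibition.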

[7] = NCI Yeast Anticancer Drug Screen. Data for the rad14 strain (AID 159);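 note: 0% = growth of vehicle-treated control cultures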; details: S. cerevisiae rad14 strain growth inhibition, hits give high values
Outline: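 A mutant yeast strain defective in DNA damage repair is treated with compound; inhibition of its growth is scored against untreated, vehicle-exposed cultures.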

[8] = NCI Yeast Anticancer Drug Screen. Data for the sgs1 mgt1 strain (AID 161);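 note: 0% = growth of cultures given vehicle only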; details: S. cerevisiae sgs1 mgt1 strain, hits give high values
Outline: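 Percent growth inhibition was derived by comparing compound-exposed mutant yeast with vehicle-exposed cultures. The strain carries alterations in DNA damage repair.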

[9] = NCI Yeast Anticancer Drug Screen. Data for the CLN2oe strain (AID 163);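 note: 0% = growth of vehicle-only control cultures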; details: S. cerevisiae CLN2oe strain, hits give high values
Outline: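 Cells of an engineered yeast line with disturbed cell-cycle regulation are treated with compound. Inhibition of growth is then calculated relative to the vehicle-treated reference.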

[10] = NCI Yeast Anticancer Drug Screen. Data for the cln2 rad14 strain (AID 165);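 note: 0% = growth equal to vehicle treated cultures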; details: S. cerevisiae cln2 rad14 strain, hits give high values
Outline: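 Strain: cln2 rad14 yeast, altered in cell cycle control and DNA damage repair. Read-out: growth inhibition vs vehicle.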

[11] = NCI Yeast Anticancer Drug Screen. Data for the bub3 strain (AID 167); details: S. cerevisiae bub3 mutant strain, hits give high values
Outline: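 Steps: expose the mutant yeast strain to compound; grow alongside vehicle-treated cultures; measure growth; express inhibition against the vehicle cultures.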

[12] = NCI Yeast Anticancer Drug Screen. Data for the wt2 strain (AID 169);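 note: 0% = growth of vehicle-treated yeast cultures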; details: S. cerevisiae wt2 strain growth inhibition, hits give high values
Outline: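 Growth of compound-treated yeast is measured and expressed as inhibition relative to vehicle-only controls.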

[13] = NCI Yeast Anticancer Drug Screen. Data for the mlh1 strain (AID 171);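 note: 0% = growth of vehicle-treated control cultures of the same strain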; details: S. cerevisiae mlh1 strain growth inhibition, hits give high values
Outline: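 Test agents were incubated with yeast bearing a defined DNA damage repair or cell cycle control alteration; values are growth inhibition normalised to vehicle-treated cultures.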

[14] = NCI Yeast Anticancer Drug Screen. Data for the sgs1 strain (AID 173);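 note: 0% = growth of vehicle-only control cultures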; details: S. cerevisiae sgs1 mutant, hits give high values
Outline: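 Strain with an altered DNA repair or cell cycle pathway exposed to compound. Growth then measured. Value = inhibition versus vehicle control.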

[15] = NCI Yeast Anticancer Drug Screen. Data for the mlh1 rad18 strain (AID 175); details: S. cerevisiae mlh1 rad18 strain growth inhibition, hits give high values
Outline: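 A repair-deficient yeast strain is exposed to test compound, and growth is scored relative to vehicle-treated controls.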

[16] = NCI Yeast Anticancer Drug Screen. Data for the rad18 strain (AID 177); details: S. cerevisiae rad18 mutant growth inhibition, hits give high values
Outline: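 DNA-repair-defective yeast; compound treatment; growth inhibition scored against vehicle.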

[17] = at 5.0 µM (retest, dose inferred, filed as 0.5)
[18] = at 50.0 µM (retest, dose inferred, filed as 5.0)

CC(=O)SC(C[N+](=O)[O-])c1ccccc1 (stereo unspecified)
growth inhibition ([1]; at 1.2 µM): 55%
growth inhibition ([1]; at 3.7 µM): 76% (active)
growth inhibition ([1]; at 11.0 µM): 88% (active)
growth inhibition ([1]; at 33.0 µM): 99% (active)
growth inhibition ([1]; at 100.0 µM): 99% (active)
growth inhibition ([2]; at 1.2 µM): 0%
growth inhibition ([2]; at 3.7 µM): 0%
growth inhibition ([2]; at 11.0 µM): 17%
growth inhibition ([2]; at 33.0 µM): 95% (active)
growth inhibition ([2]; at 100.0 µM): 100% (active)
growth inhibition ([3]; at 1.2 µM): 89% (active)
growth inhibition ([3]; at 3.7 µM): 92% (active)
growth inhibition ([3]; at 11.0 µM): 95% (active)
growth inhibition ([3]; at 33.0 µM): 99% (active)
growth inhibition ([3]; at 100.0 µM): 99% (active)
growth inhibition ([4]; at 1.2 µM): 1%
growth inhibition ([4]; at 3.7 µM): 4%
growth inhibition ([4]; at 11.0 µM): 18%
growth inhibition ([4]; at 33.0 µM): 81% (active)
growth inhibition ([4]; at 100.0 µM): 100% (active)
growth inhibition ([5]; at 1.2 µM): 81% (active)
growth inhibition ([5]; at 3.7 µM): 92% (active)
growth inhibition [5, 17]: 87% (active)
growth inhibition ([5]; at 11.0 µM): 96% (active)
growth inhibition ([5]; at 33.0 µM): 99% (active)
growth inhibition [5, 18]: 98% (active)
growth inhibition ([5]; at 50.0 µM): 99.2% (active)
growth inhibition ([5]; at 100.0 µM): 99% (active)
growth inhibition ([6]; at 1.2 µM): 5%
growth inhibition ([6]; at 3.7 µM): 17%
growth inhibition [6, 17]: -15%
growth inhibition ([6]; at 11.0 µM): 52%
growth inhibition ([6]; at 33.0 µM): 94% (active)
growth inhibition [6, 18]: 99% (active)
growth inhibition ([6]; at 50.0 µM): 99.6% (active)
growth inhibition ([6]; at 100.0 µM): 100% (active)
growth inhibition ([7]; at 1.2 µM): 14%
growth inhibition ([7]; at 3.7 µM): 28%
growth inhibition ([7]; at 11.0 µM): 42%
growth inhibition ([7]; at 33.0 µM): 98% (active)
growth inhibition ([7]; at 100.0 µM): 99% (active)
growth inhibition [8, 17]: -7%
growth inhibition [8, 18]: 98% (active)
growth inhibition ([8]; at 50.0 µM): 95.8% (active)
growth inhibition ([9]; at 1.2 µM): 7%
growth inhibition ([9]; at 3.7 µM): 19%
growth inhibition ([9]; at 11.0 µM): 38%
growth inhibition ([9]; at 33.0 µM): 78% (active)
growth inhibition ([9]; at 100.0 µM): 99% (active)
growth inhibition [10, 17]: -20%
growth inhibition [10, 18]: 98% (active)
growth inhibition ([10]; at 50.0 µM): 31.1%
growth inhibition ([11]; at 1.2 µM): 23%
growth inhibition ([11]; at 3.7 µM): 30%
growth inhibition [11, 17]: 8%
growth inhibition ([11]; at 11.0 µM): 68%
growth inhibition ([11]; at 33.0 µM): 97% (active)
growth inhibition [11, 18]: 98% (active)
growth inhibition ([11]; at 50.0 µM): 95.2% (active)
growth inhibition ([11]; at 100.0 µM): 99% (active)
growth inhibition ([12]; at 1.2 µM): -3%
growth inhibition ([12]; at 3.7 µM): -4%
growth inhibition ([12]; at 11.0 µM): 14%
growth inhibition ([12]; at 33.0 µM): 99% (active)
growth inhibition ([12]; at 100.0 µM): 99% (active)
growth inhibition ([13]; at 1.2 µM): 5%
growth inhibition ([13]; at 3.7 µM): 11%
growth inhibition ([13]; at 11.0 µM): 33%
growth inhibition ([13]; at 33.0 µM): 96% (active)
growth inhibition ([13]; at 100.0 µM): 99% (active)
growth inhibition ([14]; at 1.2 µM): 15%
growth inhibition ([14]; at 3.7 µM): 41%
growth inhibition ([14]; at 11.0 µM): 62%
growth inhibition ([14]; at 33.0 µM): 100% (active)
growth inhibition ([14]; at 100.0 µM): 99% (active)
growth inhibition [15, 17]: -37%
growth inhibition [15, 18]: 98% (active)
growth inhibition ([15]; at 50.0 µM): 99.5% (active)
growth inhibition ([16]; at 1.2 µM): 19%
growth inhibition ([16]; at 3.7 µM): 33%
growth inhibition ([16]; at 11.0 µM): 55%
growth inhibition ([16]; at 33.0 µM): 93% (active)
growth inhibition ([16]; at 100.0 µM): 99% (active)

CS(=O)(=O)SCc1ccc([N+](=O)[O-])cc1
growth inhibition ([1]; at 1.2 µM): 7%
growth inhibition ([1]; at 3.7 µM): 30%
growth inhibition ([1]; at 11.0 µM): 90% (active)
growth inhibition ([1]; at 33.0 µM): 99% (active)
growth inhibition ([1]; at 100.0 µM): 97% (active)
growth inhibition ([2]; at 1.2 µM): -5%
growth inhibition ([2]; at 3.7 µM): 1%
growth inhibition ([2]; at 11.0 µM): 38%
growth inhibition ([2]; at 33.0 µM): 99% (active)
growth inhibition ([2]; at 100.0 µM): 98% (active)
growth inhibition ([3]; at 1.2 µM): 8%
growth inhibition ([3]; at 3.7 µM): 57%
growth inhibition ([3]; at 11.0 µM): 97% (active)
growth inhibition ([3]; at 33.0 µM): 99% (active)
growth inhibition ([3]; at 100.0 µM): 97% (active)
growth inhibition ([4]; at 1.2 µM): -2%
growth inhibition ([4]; at 3.7 µM): -4%
growth inhibition ([4]; at 11.0 µM): 61%
growth inhibition ([4]; at 33.0 µM): 99% (active)
growth inhibition ([4]; at 100.0 µM): 98% (active)
growth inhibition ([5]; at 1.2 µM): 1%
growth inhibition ([5]; at 3.7 µM): 41%
growth inhibition [5, 17]: 20%
growth inhibition ([5]; at 11.0 µM): 97% (active)
growth inhibition ([5]; at 33.0 µM): 99% (active)
growth inhibition [5, 18]: 93% (active)
growth inhibition ([5]; at 50.0 µM): 97.9% (active)
growth inhibition ([5]; at 100.0 µM): 97% (active)
growth inhibition ([6]; at 1.2 µM): 3%
growth inhibition ([6]; at 3.7 µM): 4%
growth inhibition [6, 17]: -25%
growth inhibition ([6]; at 11.0 µM): 85% (active)
growth inhibition ([6]; at 33.0 µM): 99% (active)
growth inhibition [6, 18]: 96% (active)
growth inhibition ([6]; at 50.0 µM): 98% (active)
growth inhibition ([6]; at 100.0 µM): 97% (active)
growth inhibition ([7]; at 1.2 µM): 5%
growth inhibition ([7]; at 3.7 µM): 18%
growth inhibition ([7]; at 11.0 µM): 69%
growth inhibition ([7]; at 33.0 µM): 99% (active)
growth inhibition ([7]; at 100.0 µM): 97% (active)
growth inhibition [8, 17]: -11%
growth inhibition [8, 18]: 95% (active)
growth inhibition ([8]; at 50.0 µM): 98.1% (active)
growth inhibition ([9]; at 1.2 µM): -2%
growth inhibition ([9]; at 3.7 µM): 7%
growth inhibition ([9]; at 11.0 µM): 57%
growth inhibition ([9]; at 33.0 µM): 98% (active)
growth inhibition ([9]; at 100.0 µM): 97% (active)
growth inhibition [10, 17]: -35%
growth inhibition [10, 18]: 94% (active)
growth inhibition ([10]; at 50.0 µM): 96.5% (active)
growth inhibition ([11]; at 1.2 µM): 6%
growth inhibition ([11]; at 3.7 µM): 40%
growth inhibition [11, 17]: 51%
growth inhibition ([11]; at 11.0 µM): 97% (active)
growth inhibition ([11]; at 33.0 µM): 99% (active)
growth inhibition [11, 18]: 94% (active)
growth inhibition ([11]; at 50.0 µM): 98.8% (active)
growth inhibition ([11]; at 100.0 µM): 96% (active)
growth inhibition ([12]; at 1.2 µM): -1%
growth inhibition ([12]; at 3.7 µM): -3%
growth inhibition ([12]; at 11.0 µM): 69%
growth inhibition ([12]; at 33.0 µM): 99% (active)
growth inhibition ([12]; at 100.0 µM): 97% (active)
growth inhibition ([13]; at 1.2 µM): 6%
growth inhibition ([13]; at 3.7 µM): 14%
growth inhibition ([13]; at 11.0 µM): 70% (active)
growth inhibition ([13]; at 33.0 µM): 99% (active)
growth inhibition ([13]; at 100.0 µM): 97% (active)
growth inhibition ([14]; at 1.2 µM): -3%
growth inhibition ([14]; at 3.7 µM): 39%
growth inhibition ([14]; at 11.0 µM): 97% (active)
growth inhibition ([14]; at 33.0 µM): 99% (active)
growth inhibition ([14]; at 100.0 µM): 97% (active)
growth inhibition [15, 17]: -31%
growth inhibition [15, 18]: 93% (active)
growth inhibition ([15]; at 50.0 µM): 98% (active)
growth inhibition ([16]; at 1.2 µM): 7%
growth inhibition ([16]; at 3.7 µM): 29%
growth inhibition ([16]; at 11.0 µM): 90% (active)
growth inhibition ([16]; at 33.0 µM): 99% (active)
growth inhibition ([16]; at 100.0 µM): 97% (active)
